As usually defined, the AC50 is the midpoint of the concentration-response curve, whichever way the signal moves.

Several values for one entry are separate records, joined by “and”; a condition that tells them apart may be missing. Equal values may be shown once. Some compounds were tested as several samples or in several runs, with calls that do not always agree. Activity calls are given as the source filed them. Rule for the calls: active = hit-call score of the fitted dose curve at least 0.9, where 1 is the maximum; inactive = score below 0.9.

Results on seven compounds are retold here after PubChem BioAssay (EPA / NIEHS).

Read-out in experiment [1]: Interleukin-1 alpha (IL1a), IL1A (gene 3552)
Put plainly: BSK_LPS_IL1a: BioMAP Diversity Plus: LPS Assay for Interleukin-1 alpha (IL1a) Biomarker Activity (AID 2283080). The conditions noted are these: primary human HUVEC with PBMC; actives raise or lower the signal. Summed up:
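ELISA read-out of IL-1 alpha from a human primary vascular co-culture (endothelium plus PBMC) under LPS, sampled 24 hours post-dosing. Activity was fitted in both directions relative to DMSO controls.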

Read-out in experiment [2]: Monocyte Chemoattractant Protein-1 (MCP1), CCL2 (gene 6347)
Put plainly: BSK_LPS_MCP1: BioMAP Diversity Plus: LPS Assay for Monocyte Chemoattractant Protein-1 (MCP1) Biomarker Activity (AID 2283081).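 For AC50: secreted MCP-1 protein quantified by ELISA in culture supernatant.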 The conditions noted are these: primary human HUVEC with PBMC; actives raise or lower the signal. The method, boiled down:
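Human endothelial–PBMC co-cultures were dosed with chemical, then LPS-driven MCP-1 levels were quantified by ELISA at 24 h. Activity in either direction was fitted versus DMSO negative control.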

Experiment [3] can be described thus: BSK_LPS_PGE2: BioMAP Diversity Plus: LPS Assay for Prostaglandin E2 (PGE2) Biomarker Activity (AID 2283082).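 For AC50: secreted prostaglandin E2 measured by ELISA in LPS-stimulated co-culture.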 Particulars: primary human HUVEC with PBMC; actives raise or lower the signal. The method, boiled down:
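Primary human endothelial cells and blood mononuclear cells, co-cultured with LPS, receive test chemical; PGE2 ELISA follows at 24 h, with SRB-stained parallel cultures flagging cytotoxicity.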

Read-out in experiment [4]: Macrophage colony-stimulating factor (MCSF), CSF1 (gene 1435)
Briefly: BSK_LPS_MCSF: BioMAP Diversity Plus: LPS Assay for Macrophage colony-stimulating factor (MCSF) Biomarker Activity (AID 2283083). The conditions noted are these: primary human HUVEC with PBMC; actives raise or lower the signal. The method, boiled down:
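ELISA readout of M-CSF after 24 h compound exposure in a human endothelial/PBMC co-culture. Activity, in either direction, is fitted relative to DMSO vehicle.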

Read-out in experiment [5]: Tissue Factor, F3 (gene 2152)
Briefly: BSK_LPS_TissueFactor: BioMAP Diversity Plus: LPS Assay for Tissue Factor Biomarker Activity (AID 2283084). The conditions noted are these: primary human HUVEC with PBMC; actives raise or lower the signal. The method, boiled down: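 ELISA signal for cell-surface Tissue Factor (CD142) was read 24 h after compound dosing of an LPS-stimulated human endothelial–PBMC primary co-culture. Gain or loss of signal was scored relative to DMSO.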

Read-out in experiment [6]: CD38, CD38 (gene 952)
Put plainly: BSK_SAg_CD38: BioMAP Diversity Plus: SAg Assay for CD38 Biomarker Activity (AID 2283087). The conditions noted are these: primary human HUVEC with PBMC; actives raise or lower the signal. The method, boiled down: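 Measures CD38 on a human endothelial/PBMC co-culture driven by SEB and TSST-1, 24 h after compound exposure, using ELISA with fluorescence detection; DMSO defines baseline for bidirectional curve fitting.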

Read-out in experiment [7]: CD40, CD40 (gene 958)
Put plainly: BSK_SAg_CD40: BioMAP Diversity Plus: SAg Assay for CD40 Biomarker Activity (AID 2283088). Particulars: primary human HUVEC with PBMC; actives raise or lower the signal. The method, boiled down: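 Compounds were dosed onto a human primary endothelial–PBMC co-culture, and after 24 h CD40 was quantified by ELISA using a fluorescence signal. Activity in either direction was fitted relative to DMSO.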

Read-out in experiment [8]: CD69, CD69 (gene 969)
Put plainly: BSK_SAg_CD69: BioMAP Diversity Plus: SAg Assay for CD69 Biomarker Activity (AID 2283089).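 For AC50: cell surface CD69 protein quantified by ELISA with fluorescence detection.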 Particulars: primary human HUVEC with PBMC; actives raise or lower the signal. Summed up: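 Endothelial/PBMC co-culture; chemical added; 24 h incubation; CD69 ELISA with fluorescence detection; bidirectional fit vs DMSO.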

Read-out in experiment [9]: Monocyte Chemoattractant Protein-1 (MCP1), CCL2 (gene 6347)
Briefly: BSK_SAg_MCP1: BioMAP Diversity Plus: SAg Assay for Monocyte Chemoattractant Protein-1 (MCP1) Biomarker Activity (AID 2283090). Particulars: primary human HUVEC with PBMC; actives raise or lower the signal. Summed up: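 Values derive from bidirectional fitting of ELISA-measured MCP1 against DMSO controls. Readings were taken 24 h after dosing human vascular endothelial cells co-cultured with peripheral blood mononuclear cells under superantigen stimulation.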

Read-out in experiment [10]: E-selectin (Homo sapiens) (UniProt P16581)
Briefly: BSK_SAg_Eselectin: BioMAP Diversity Plus: SAg Assay for Eselectin Biomarker Activity (AID 2283091). The conditions noted are these: primary human HUVEC with PBMC; actives raise or lower the signal. Summed up: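 Co-culture: HUVEC + PBMC. Dose compound; 24 h. ELISA for E-selectin. Bidirectional fit vs DMSO.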

Read-out in experiment [11]: Monokine induced gamma interferon (MIG), CXCL9 (gene 4283)
Briefly: BSK_SAg_MIG: BioMAP Diversity Plus: SAg Assay for Monokine induced gamma interferon (MIG) Biomarker Activity (AID 2283092). The conditions noted are these: primary human HUVEC with PBMC; actives raise or lower the signal. The method, boiled down: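 Measures CXCL9 protein by ELISA in a human vascular primary-cell co-culture (umbilical vein endothelium with PBMC) 24 h after chemical addition. Activity is scored up or down from the DMSO control.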

Experiment [12] can be described thus: BSK_SAg_PBMCCytotoxicity: PBMC Cytotoxicity Assessment in the BioMAP Diversity Plus: SAg Assay (AID 2283093).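 For AC50: PBMC superantigen activated with SEB plus TSST-1 one hour after compound addition.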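 Note: PBMC viability measured as Alamar Blue reduction fluorescence at 546/580 nm; fitted both ways against DMSO so a hit may be loss or gain of signal.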 The conditions noted are these: primary human HUVEC with PBMC. The method, boiled down:
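Alamar Blue reduction (6 h, 546/580 nm) reports PBMC cytotoxicity after 90 h superantigen activation (SEB, TSST-1; 20 ng/mL final each) with 1 h compound pre-treatment. Gain or loss of signal fitted versus DMSO.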

Read-out in experiment [13]: Interleukin-8 (IL8), CXCL8 (gene 3576)
Put plainly: BSK_SAg_IL8: BioMAP Diversity Plus: SAg Assay for Interleukin-8 (IL8) Biomarker Activity (AID 2283094). The conditions noted are these: primary human HUVEC with PBMC; actives raise or lower the signal. Summed up: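 Primary human endothelial cells with PBMC, exposed 24 h; IL-8 determined by ELISA, analysed bidirectionally relative to DMSO.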

Experiment [14] is described as follows: BSK_SAg_Proliferation: Cell Proliferation Assessment in the BioMAP Diversity Plus: SAg Assay (AID 2283095).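 Note: relative cell number as total protein by SRB absorbance in sub-confluent culture.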 Particulars: primary human HUVEC with PBMC. Summed up: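 A human primary co-culture of umbilical vein endothelium and blood mononuclear cells receives compound; relative cell number is quantified at 96 h by SRB staining and 560 nm absorbance, with DMSO-referenced bidirectional curve fitting.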

Experiment [15] in a line: BSK_SAg_SRB: Viability Assessment in the BioMAP Diversity Plus: SAg Assay (AID 2283096).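 Note: cells read one day after compound addition; hits may be either gain or loss of signal compared with DMSO.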 The conditions noted are these: primary human HUVEC with PBMC. The method, boiled down: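 This overt-cytotoxicity endpoint quantifies protein in human endothelial/PBMC co-cultures at 24 h using SRB absorbance (560 nm) after trichloroacetic acid fixation. Values reflect signal change from the DMSO negative control, fitted bidirectionally.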

Read-out in experiment [16]: Tumor necrosis factor (Homo sapiens) (UniProt P01375)
Put plainly: BSK_LPS_TNFa: BioMAP Diversity Plus: LPS Assay for Tumour Necrosis Factor alpha (TNFa) Biomarker Activity (AID 2283085).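 For AC50: TNFa protein level quantified by ELISA in the co-culture.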 The conditions noted are these: primary human HUVEC with PBMC; actives raise or lower the signal. The method, boiled down: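 ELISA-based TNFa endpoint in a human endothelial–PBMC co-culture sampled 24 h post-exposure. Curves were fitted in both directions using DMSO as baseline of activity.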

Read-out in experiment [17]: Vascular cell adhesion molecule 1 (VCAM1), VCAM1 (gene 7412)
Briefly: BSK_LPS_VCAM1: BioMAP Diversity Plus: LPS Assay for Vascular cell adhesion molecule 1 (VCAM1) Biomarker Activity (AID 2283086). The conditions noted are these: primary human HUVEC with PBMC; actives raise or lower the signal. The method, boiled down:
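Measured by ELISA: VCAM-1 in LPS-activated HUVEC/PBMC co-cultures 24 h after treatment. Values reflect bidirectional fitting with DMSO as baseline.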

E-selectin (Homo sapiens), sequence (P16581 whole entry, looked up): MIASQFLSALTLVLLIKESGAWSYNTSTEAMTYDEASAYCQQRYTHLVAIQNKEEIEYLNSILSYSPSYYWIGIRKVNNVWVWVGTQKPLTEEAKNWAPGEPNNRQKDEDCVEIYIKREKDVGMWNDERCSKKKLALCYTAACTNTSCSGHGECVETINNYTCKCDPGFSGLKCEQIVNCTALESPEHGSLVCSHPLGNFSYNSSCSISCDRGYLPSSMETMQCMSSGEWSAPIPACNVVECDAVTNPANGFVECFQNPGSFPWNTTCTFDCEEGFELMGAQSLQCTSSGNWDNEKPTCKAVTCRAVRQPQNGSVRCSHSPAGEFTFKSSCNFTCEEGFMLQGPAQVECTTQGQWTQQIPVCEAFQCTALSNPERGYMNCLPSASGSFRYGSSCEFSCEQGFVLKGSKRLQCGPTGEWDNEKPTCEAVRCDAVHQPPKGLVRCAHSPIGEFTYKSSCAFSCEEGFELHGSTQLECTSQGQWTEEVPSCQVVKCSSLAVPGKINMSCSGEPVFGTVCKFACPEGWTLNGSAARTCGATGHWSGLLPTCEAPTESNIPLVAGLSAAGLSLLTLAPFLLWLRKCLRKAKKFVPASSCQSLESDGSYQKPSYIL
Tumor necrosis factor (Homo sapiens), sequence (P01375 whole entry, looked up): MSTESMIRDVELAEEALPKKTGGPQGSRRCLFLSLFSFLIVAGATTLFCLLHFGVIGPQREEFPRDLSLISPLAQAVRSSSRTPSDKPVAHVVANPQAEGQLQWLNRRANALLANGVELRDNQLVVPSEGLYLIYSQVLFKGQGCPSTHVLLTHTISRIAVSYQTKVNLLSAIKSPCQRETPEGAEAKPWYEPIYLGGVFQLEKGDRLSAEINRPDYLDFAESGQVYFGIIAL

With `CCCCC(CC)C(=O)O` (stereo not drawn), the result in [1], in experiment [2], in experiment [3], in experiment [4], in experiment [5] and in [6] was inactive. Further, the outcome in experiment [7], in experiment [8], in experiment [9], in experiment [10], in [11] and in experiment [12] was inactive. The result in experiment [13], in experiment [14] and in experiment [15] was inactive.
`CN(C)c1ccc(C(=C2C=CC(=[N+](C)C)C=C2)c2ccccc2)cc1`: the concentration at half-maximal activity (AC50) was 9.44 nM (active) in [1]; 13.3 nM (active) in experiment [2]; 8.2 nM (active) in experiment [3]; 37.9 nM (active) in [4]; 25 nM (active) in [5]; 53.5 nM (active) in [6]. Besides, the AC50 in experiment [7] is 8.57 nM (active); in experiment [8], 3.38 nM (active); in experiment [9], 26 nM (active); in [10], 8.2 nM (active); in experiment [11] it was 132 nM (active); in experiment [12], 481 nM (active). For the same compound, the half-maximal activity concentration (AC50) was 2780 nM (active) in experiment [13], 15.3 nM (active) in [14] and 74.7 nM (active) in experiment [15].
Turning to `OCC(F)(F)C(F)(F)C(F)(F)C(F)(F)C(F)(F)C(F)(F)C(F)(F)C(F)(F)C(F)(F)C(F)(F)C(F)(F)F`, the result in experiment [2], in experiment [4], in [5], in experiment [6], in experiment [7] and in [8] was inactive. Further, the outcome in experiment [9], in [10], in experiment [11], in [13] and in [15] was inactive. The AC50 in experiment [3] is 42.7 nM (active) and 227 nM (active); in experiment [4], 417 nM (active); in [6], 6.23 nM (active); in experiment [12], 115 nM (active) and 64.1 nM (active); in experiment [14] it was 476 nM (active) and 63.9 nM (active).
For the compound `CCCCCCCCCCCCCCCCCC[N+](C)(C)Cc1ccccc1`, the AC50 is 2970 nM (active) in experiment [2]; 2730 nM (active) in experiment [4]; 2690 nM (active) in experiment [5]; 3580 nM (active) in experiment [16]; 3090 nM (active) in [17]; 2730 nM (active) in experiment [6]. Besides, the AC50 was 2740 nM (active) in experiment [7]; 2730 nM (active) in experiment [8]; 3010 nM (active) in experiment [9]; 4860 nM (active) in [10]; 3190 nM (active) in experiment [11]; 919 nM (active) in experiment [12]. Also, the AC50 in experiment [13] is 10000 nM (active); in experiment [14] it was 312 nM (active); in experiment [15], 2670 nM (active). In addition, in experiment [3], the result was inactive.
On to `COc1cc(OC)nc(NC(=O)NS(=O)(=O)Nc2ccccc2C(=O)N(C)C)n1`, for which the AC50 in experiment [1] was 63.7 nM (active). For the same compound, the outcome in experiment [2], in experiment [3], in experiment [4], in experiment [5], in experiment [6] and in [7] was inactive. For the same compound, the outcome in [8], in [9], in experiment [10], in [11], in [12] and in experiment [13] was inactive. Further, the result in experiment [14] and in experiment [15] was inactive.
With `O=C(O)CCC(F)(F)C(F)(F)C(F)(F)C(F)(F)C(F)(F)F`, the outcome in [1], in experiment [2], in [3], in experiment [4], in [5] and in experiment [16] was inactive. Moreover, the outcome in experiment [6], in [7], in [8], in [9], in experiment [10] and in experiment [11] was inactive. Also, the outcome in [12], in experiment [13], in experiment [14] and in experiment [15] was inactive.
In the case of `CC1=NN(c2ccccc2)C(=O)C1`, the outcome in experiment [1], in experiment [2], in experiment [3], in experiment [4], in [5] and in experiment [6] was inactive. Also, the outcome in experiment [7], in experiment [8], in experiment [9], in experiment [10], in experiment [11] and in experiment [12] was inactive. The result in experiment [13], in [14] and in [15] was inactive.
